PubChem BioAssay

Experiment: binders of probe aFSTL3 on microarray, primary screen, stem cell growth factor project, biochemical, small-molecule microarray, fluorescence 635/667 (AID 1064);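 further: measures binding of the biotinylated anti-FSTL3 antibody to printed compounds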
Settings: higher = more signal
COc1ccc(C(O)C2C=CC3C(=O)NC(=O)C3N2Nc2ccccn2)c2ccccc12 (configuration not stated) gave a composite z-score of -0.37. For C=C(COC)/C(=C/C[C@H](OC(=O)c1ccncc1)c1ccc(OCCO)cc1)c1cnc2ccccc2c1, the composite z-score was -0.219. In the case of C=C(C)C1C(=C)CN([C@H](CO)c2ccccc2)C1=O (some centres not stated), the composite z-score is reported as 0.172. Molecule C=CCC(OC(C)=O)[C@@H]1[C@@H](N(Cc2ccc(-c3cccc(C(F)(F)F)c3)o2)C(=O)Cc2ccc(F)cc2)c2cc(OCCCO)ccc2N1C(=O)Cc1ccc(OC)cc1 (some centres not stated) has a composite z-score of -0.0361. CC(C)c1ccc(NN2C(C(O)c3cc(C(F)(F)F)cc(C(F)(F)F)c3)C=CC3C(=O)N(c4ccccc4)C(=O)C32)cc1 (configuration not stated) showed a composite z-score of 0.43. In the case of COc1ccc([Si](C)(C)[C@H]2[C@H](CCn3cc([C@H](O)c4ccccc4)nn3)O[C@@]3(C(=O)N(Cc4cccc(N5CCOC5=O)c4)c4ccccc43)[C@@H]2C)cc1, the composite z-score is reported as -0.218. Molecule Cc1ccc(S[C@]2(C(=O)NCC(C)C)CC(=O)N(Cc3cc(C(F)(F)F)cc(C(F)(F)F)c3)[C@@H]2c2ccc(CO)cc2I)cc1 has a composite z-score of 1.61.

Experiment: binders from COS7 lysate, DM2A8 probe, primary screen, torsin A project, cell lysate, small-molecule microarray, fluorescence 635/667 (AID 1065)
Settings: higher = more signal, COS7 lysate expressing mutant human TOR1A
Molecule COCC(=C=CC[C@H](O)c1ccccc1OCCO)C[C@H](O)c1cc(Cl)cc(Cl)c1O has a composite z-score of 0.555. C=CCC(OC(C)=O)[C@@H]1[C@@H](N(Cc2ccc(-c3ccccc3)cc2)C(=O)Cc2ccc(F)cc2)c2cc(OCCCO)ccc2N1C(=O)c1ccc(-c2ccccc2)cc1 (some centres not stated) showed a composite z-score of 0.143. For COCCOC(=O)N1C(=O)[C@@]2(c3cc(C#CC4=CCCCC4)ccc31)[C@H](c1ccc(O)cc1)N1[C@H](c3ccccc3)[C@H](c3ccccc3)OC(=O)[C@H]1[C@@H]2C(N)=O, the composite z-score was 0.185. With O=C1O[C@H](c2ccccc2)[C@H](c2ccccc2)N2[C@H]1[C@@H](C(=O)O)[C@]1(C(=O)Nc3ccc(C#CCCO)cc31)[C@H]2c1ccc(O)cc1 the composite z-score was 0.502. Molecule O=C(NCc1ccccc1)[C@@]1(Cc2ccccc2)N=C(c2ccc(OCCCO)cc2)O[C@H]1c1ccccc1 has a composite z-score of 1.92. Work on CCOC(=O)C[C@H]1[C@H](OC(=O)c2cc3ccccc3oc2=O)[C@@H](NC(=O)Cc2ccc(OC)cc2)c2cc(OCCCO)ccc2N1C(=O)c1ccccc1 yielded a composite z-score of 0.41. In the case of COc1ccc([Si](C)(C)[C@H]2[C@H](CCO)O[C@@]3(C(=O)N(C)c4c(Br)cc(C)cc43)[C@@H]2C)cc1, the composite z-score is reported as 0.325. For CN(C)C(=O)[C@@]1(Cc2ccccc2)N=C(c2ccc(OCCCO)cc2)O[C@H]1c1ccccc1N=[N+]=[N-], the composite z-score was -0.204. For CC(=O)NCCCC[C@@H]1NC(=O)[C@@H]2C[C@H](C(=O)NCCCCCCNC(=O)CS)[C@H](c3cccc(OCCO)c3)N2C1=O, the composite z-score was 0.311. For CN(C)CCCNC(=O)[C@@]1(C)c2ccccc2C(=O)N(Cc2cc(F)cc(C(F)(F)F)c2)[C@H]1c1ccc(CO)cc1, the composite z-score was -0.224. In the case of O=C1C[C@]2(c3ccc([N+](=O)[O-])cc3)C(=O)N(CCN3CCOCC3)c3cc(CO)ccc3[C@H]2N1C1CCCCC1, the composite z-score is reported as -0.808. In the case of COC(=O)C=C(CC(O)c1cccc(Cl)c1)OC (configuration not stated), the composite z-score is reported as 0.172. COc1ccc(CCN2C(=O)[C@@]3(c4ccc([N+](=O)[O-])cc4)CC(=O)N(C4CCCCC4)[C@@H]3c3ccc(CO)cc32)cc1 showed a composite z-score of 0.0269. For O=C1C2C=CC(C(O)C(c3ccccc3)c3ccccc3)N(n3cnnc3)C2C(=O)N1Cc1ccccc1 (configuration not stated), the composite z-score was 0.488. In the case of O=C1c2ccccc2[C@@]2(Cc3ccccc3N(CCN3CCOCC3)C2=O)[C@H](c2ccc(CO)cc2)N1Cc1ccccc1, the composite z-score is reported as -0.374. CC(C)(C)OC(=O)CC[C@]1(C(=O)NCC(O)CO)COC(c2ccc(OCCCO)cc2)=N1 (some centres not stated) gave a composite z-score of -0.382. CN1C(=O)[C@]2(Cc3ccccc3)N=C(c3ccc(OCCCO)cc3)O[C@@H]2c2ccccc21 gave a composite z-score of 0.758. O=C1OCCC/C=C\[C@H]2OC34C=CCN(Cn5nnc6ccccc65)C(=O)[C@H]3N(CCO)C(=O)[C@@H]4C12 (some centres not stated) showed a composite z-score of -1.46. CC(C)C(=C=CC[C@@H](O)c1ccccc1OCCO)CCO showed a composite z-score of -0.193. N#Cc1ccc(NN2C(C(O)c3c(F)cccc3Cl)C=CC3C(=O)N(c4ccccc4)C(=O)C32)cc1 (configuration not stated) showed a composite z-score of 0.187. In the case of COC(=O)[C@@]1(Cc2ccccc2)[C@H]2c3cc(C(=O)N4CCCC4)n(Cc4cccc5ccccc45)c3C[C@H]2CN1C(=O)c1ccccc1, the composite z-score is reported as 0.0848. In the case of COCC(=C=CC[C@@H](O)c1ccccc1OCCO)C[C@@H](O)c1cc(Cl)cc(Cl)c1O, the composite z-score is reported as 0.528. C=CCOC(=O)[C@@H]1[C@H]2C(=O)O[C@H](c3ccccc3)[C@H](c3ccccc3)N2[C@H](c2ccc(OCCOC(=O)[C@@H]3C[C@@H]4C(=O)N[C@@H](Cc5ccccc5)C(=O)N4[C@@H]3c3ccc(O)cc3)cc2)[C@@]12C(=O)Nc1ccc(I)cc12 gave a composite z-score of 0.602. In the case of C[C@@H]1ON(c2cccc(C(=O)OC(C)(C)C)c2)[C@H](c2ccc(Br)cc2)[C@H]1C(=O)N1C(=O)OC[C@H]1Cc1ccccc1, the composite z-score is reported as 0.351. O=C1OCCC=C[C@H]2OC34C=CCN(CCN5CCOCC5)C(=O)[C@H]3N(CCCCCCO)C(=O)[C@@H]4C12 (some centres not stated) showed a composite z-score of -0.352. C=CC[C@@]1(C(N)=O)N=C(c2ccc(OCCCO)cc2)O[C@@H]1c1ccccc1CN=[N+]=[N-] gave a composite z-score of -0.41. For C=CCOC(=O)[C@H]1[C@@H]2C(=O)O[C@@H](c3ccccc3)[C@@H](c3ccccc3)N2[C@@H](c2ccc(OCCOC(=O)[C@H]3C[C@H]4C(=O)N[C@@H](CC(C)C)C(=O)N4[C@H]3c3ccc(O)cc3)cc2)[C@]12C(=O)Nc1ccc(I)cc12, the composite z-score was 1.1. Molecule CCCCN1CC=CC23O[C@@H]4/C=C\CCC(C)OC(=O)C4[C@H]2C(=O)N(CCCCCO)[C@@H]3C1=O (some centres not stated) has a composite z-score of -0.421. COc1ccc(C(O)C2C=CC3C(=O)NC(=O)C3N2Nc2ccccn2)c2ccccc12 (configuration not stated) gave a composite z-score of 0.184. Molecule C=C(COC)/C(=C/C[C@H](OC(=O)c1ccncc1)c1ccc(OCCO)cc1)c1cnc2ccccc2c1 has a composite z-score of 0.833. Molecule C=C(C)C1C(=C)CN([C@H](CO)c2ccccc2)C1=O (some centres not stated) has a composite z-score of -0.605. With C=CCC(OC(C)=O)[C@@H]1[C@@H](N(Cc2ccc(-c3cccc(C(F)(F)F)c3)o2)C(=O)Cc2ccc(F)cc2)c2cc(OCCCO)ccc2N1C(=O)Cc1ccc(OC)cc1 (some centres not stated) the composite z-score was -0.162. With CC(C)c1ccc(NN2C(C(O)c3cc(C(F)(F)F)cc(C(F)(F)F)c3)C=CC3C(=O)N(c4ccccc4)C(=O)C32)cc1 (configuration not stated) the composite z-score was -0.165. COc1ccc([Si](C)(C)[C@H]2[C@H](CCn3cc([C@H](O)c4ccccc4)nn3)O[C@@]3(C(=O)N(Cc4cccc(N5CCOC5=O)c4)c4ccccc43)[C@@H]2C)cc1 gave a composite z-score of 0.071. For Cc1ccc(S[C@]2(C(=O)NCC(C)C)CC(=O)N(Cc3cc(C(F)(F)F)cc(C(F)(F)F)c3)[C@@H]2c2ccc(CO)cc2I)cc1, the composite z-score was -0.367.
